Rows were chosen to be rich in hits. Some 8.8% of all compounds tested hit in one or more screens of this group.
IL1B secr inh = inflammasome signaling inhibition, IL-1 beta readout. THP-1 LPS/ATP IL-1B secretion, AlphaLISA, 16 h; active compounds read low. activity change, % at 57.5 µM. 360,000 tested, 4.7% active; in the data active means activity change below about -50%; inconclusive means mostly about -30% to -49%
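Secreted IL-1B measured by AlphaLISA bead assay after 16 h compound exposure of THP-1 cells; compounds (final up to 57.5 uM) added 1 h before LPS (250 ng/mL) and ATP (1.25 mM) stimulation; lower signal means less secretion.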
KB-V1 MDR tox = kills drug-selected multidrug resistant KB-V1 cells | KB-V1 MDR cells viability, CellTiter-Glo, 72 h | Potency, µM (highest dose often 46.1 µM), most hits filed as cytotoxic | 400,000 tested, 3.4% active | AID 1347076; further: nearly all actives have a fitted effect of over 60% in size
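Cells of the MDR subline KB-V1 are plated, dosed with compound at multiple concentrations, and incubated 72 h at 37 degrees C; CellTiter-Glo is then added and luminescence read after 10 min.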
HT1080 IDH1KD tx = toxicity to HT-1080 IDH1 knockdown cells (counter line); Potency, µM (series often up to 46.1 µM), hits mostly cytotoxic; 360,000 tested, 2% active; HT-1080 IDH1 knockdown viability, ATP luminescence, 48 h; AID 686971
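Assay cells: HT-1080 with IDH1 knockdown, 750 per well, RPMI/5% FBS. Exposure: 48 h at 37 °C following 2 h pre-incubation. Read: CellTiter-Glo luminescence; fitted concentration-response, curve class assigned.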
KB-3-1 cytotox = kills parental KB-3-1 adenocarcinoma cells. KB-3-1 viability, CellTiter-Glo ATP luminescence, 72 h. 400,000 tested, 1.4% active. AID 1347075. Potency, µM (top dose mostly 46.1 µM), most hits filed as cytotoxic; further: nearly all actives have a fitted effect of over 60% in size
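Viability of parental KB-3-1 cells, measured by CellTiter-Glo luminescence, followed a 72 h incubation at 37 °C with pinned compounds in phenol-red-free DMEM containing 10% FBS.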
HT1080NT lethal = kills 2HG-producing HT-1080-NT fibrosarcoma cells | 360,000 tested, 1.6% active | HT-1080-NT fibrosarcoma viability, CellTiter-Glo ATP luminescence, 48 h | Potency, µM (top dose mostly 46.1 µM), most hits filed as cytotoxic | AID 686970;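 further: NT is the 2HG producing partner of a matched IDH1 knockdown line; nearly all actives have a fitted effect of over 55% in size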
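Compounds were tested in concentration-response format on HT-1080-NT cells for 48 hours at 37 degrees C. Cell viability came from CellTiter-Glo luminescence; curves were classified by r2, response magnitude and activity.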
Numbers stand for hits; . = inactive; ? = inconclusive; / = no result given; ! = repeats disagree. Unless noted, the call rests on the fitted dose curve; in most records, active means well fitted curve in the direction sought with a large enough effect; inconclusive means small, poorly fitted or top-dose-only effect, or another doubt; inactive means no such curve, though single readings can be large; an effect the other way counts as inactive or inconclusive.

SMILES	IL1B secr inh	KB-V1 MDR tox	HT1080 IDH1KD tx	KB-3-1 cytotox	HT1080NT lethal
O=C(Nc1ccc2c(c1)Cc1cc([N+](=O)[O-])ccc1-2)C(F)(F)F	.	.	.	.	.
Cc1cccc(OCc2nnc(NC(=O)Cc3cccs3)s2)c1	.	.	?	.	?
CCOc1cc(N2CCOCC2)c(OCC)cc1NS(=O)(=O)c1ccc(Cl)s1	.	5.2µM	4.1µM	6.5µM	?
CC(C)Oc1ccccc1C1C=C(C(=O)O)Nc2ncnn21 (stereo not drawn)	/	.	/	?	/
Cc1cccc(N2CCN(C(=O)c3cn(CC(C)C)c(=O)c4c3c3ccccc3n4C)CC2)c1C	/	.	/	.	/
Cc1ccc2c(C(=O)CCl)c(C)[nH]c2c1	-98	?	21µM	13µM	?
Cc1nc2c(sc3nc4c(cc32)COC(C)(C)C4)c(=O)n1CC(=O)NCc1ccco1	.	?	?	5.17µM	7.08µM
CCCOP(=O)(c1ccc(N(C)C)cc1)C(O)c1ccc(N(C)C)cc1 (stereo not drawn)	.	.	.	.	.
COc1cccc(OC)c1OCCCN1CCC(Cc2ccccc2)CC1	-65.3	.	?	.	.
Cn1nc(-c2ccccc2)c(C(O)c2ccc(Cl)cc2)c1Cl (stereo not drawn)	.	.	.	.	.
Cc1sc2nc(C3CC3)nc(SCC(=O)N3c4ccccc4CC3C)c2c1C (stereo not drawn)	.	5.8µM	?	.	?
CCc1ccc(C(O)c2ncc(-c3cccc(C(F)(F)F)c3)[nH]2)cc1 (stereo not drawn)	.	?	?	.	23.1µM
O=C(NCCC1=CCCCC1)C1CCN(S(=O)(=O)N2CCCC2)CC1	.	.	.	.	.
CCCCC(=O)N(C)c1c(CC)nc2c(OCc3cccc(Cl)c3)cccn12	.	.	?	.	?
O=CNc1cc(-c2ccc(C(=O)NC3CC3)cc2)cn2c(-c3ccc(F)c(Cl)c3)cnc12	.	?	?	?	?
COc1ccc(N=c2ssnc2Cl)cc1	.	.	.	.	.
CCOC(=O)N1CCC(NC(=O)c2cc(S(=O)(=O)N3CCC4(CC3)OCCO4)ccc2F)CC1	.	23µM	.	.	.
O=C(NCc1ccccc1)C1(C(F)(F)F)CC(CCCO)CCCO1 (stereo not drawn)	.	.	.	.	.
Cc1ccc(S(=O)(=O)c2nc(S(C)(=O)=O)sc2N2CCCCCC2)cc1	-54	6.5µM	.	.	.
Oc1c(CN2CCOCC2)ccc2ccccc12	.	?	.	.	.
COc1ccc(C2CC(=O)N(C)c3ccccc3S2)cc1OC (stereo not drawn)	.	?	.	.	.
CCOC(=O)C1=C(C)N=C2SCCC(=O)N2C1c1ccc(OCc2ccccc2)c(OC)c1 (stereo not drawn)	/	.	/	.	/
CC1(C)S[C@@H]2[C@H](NC(=O)C(NC(=O)N3CCNC3=O)c3ccccc3)C(=O)N2[C@H]1C(=O)O (stereo partly drawn)	.	.	.	.	.
COc1ccc2cc(/C=C3\SC(=S)NC3=O)c(N3CCOCC3)nc2c1	-68.9	?	?	?	.
Cc1nn(Cc2ccc(Cl)cc2Cl)c(C)c1NC(=O)NC12CC3CC(CC(C3)C1)C2	.	14.6µM	18.4µM	?	.
SMILES	IL1B secr inh	KB-V1 MDR tox	HT1080 IDH1KD tx	KB-3-1 cytotox	HT1080NT lethal
C/C(CC(=O)Nc1cc(Cl)ccc1Cl)=N\NC(N)=S	.	.	.	?	.
Nc1n[nH]c(N)c1N=Nc1ccc(Cl)cc1Cl	-57	.	?	?	.
COc1ccc(N2CCN(C(CNS(=O)(=O)c3ccccc3)c3ccccc3)CC2)cc1 (stereo not drawn)	.	.	.	.	.
O=C1C(NS(=O)(=O)c2ccc(Br)cc2)=C(N2CCCCC2)C(=O)c2ccccc21	.	.	.	.	?
COc1ccccc1NC(=O)c1cnc(SCC(=O)N2CCOCC2)n(C)c1=O	/	.	/	.	/
Cc1nc(Nc2ccccc2)c2oc3ccc(Cl)cc3c2n1	.	.	?	.	?
COc1ccc2cc(C(c3nnnn3C(C)(C)C)N3CCSCC3)c(=O)[nH]c2c1 (stereo not drawn)	.	.	.	.	.
COc1ccc(C)cc1NC(=O)C(NCC1CCCO1)c1ccccc1 (stereo not drawn)	.	16µM	.	.	.
Cc1nc(-c2ccccc2)sc1CCNS(=O)(=O)c1ccc(Br)cc1	/	20.6µM	/	?	/
CSc1nc(N)nc(SCCS(=O)(=O)c2ccc(Cl)cc2)c1C#N	?	?	11µM	.	?
Cc1ccc(-n2[nH]c(C)c(/C=N/NC(=O)c3ccc(O)cc3O)c2=O)cc1	.	.	10.3µM	.	2.06µM
CC(=O)[C@]1(O)Cc2c(O)c3c(c(O)c2[C@@H](O[C@H]2C[C@H](N)[C@H](O)[C@H](C)O2)C1)C(=O)c1ccccc1C3=O	-106	1.8µM	0.33µM	0.073µM	3.3µM
COc1ccccc1C(=O)Nc1cccc(C(=O)OCc2cc(=O)n3ccsc3n2)c1	/	.	/	.	/
CCS(=O)(=O)N1CCN(c2ccc([N+](=O)[O-])c(NC(C)c3ccccc3)c2)CC1 (stereo not drawn)	?	?	.	.	.
Cc1ccc2cc(C)c3nnc(SCC(=O)N4CCN(C(=O)c5ccco5)CC4)n3c2c1	.	.	.	.	.
CCCCc1c(-c2ccccc2OC)ncn1CCc1cccc(Cl)c1	.	15µM	?	?	18µM
COc1ccc(-c2cc([C@H]3[C@H]4C=CC[C@@H](C)[C@@H]4C(=O)N3Cc3ccccc3)ccc2F)cc1	.	?	?	16.4µM	?
CC1CCN(CCCNC(=O)c2ccc3c(Cl)c4c(nc3c2)CCCC4)CC1	/	.	21µM	?	?
CCOC(=O)C(C)Oc1cccc2c(=O)n(CC(=O)NCc3ccccc3)ccc12 (stereo not drawn)	-98	2.1µM	0.52µM	1.2µM	0.52µM
COc1ccc(CNC(=O)CCn2c(=O)oc3ccccc32)cc1	.	.	.	.	.
COc1ccc(S(=O)(=O)Nc2c(C)cc(C)cc2C)c2cccnc12	.	?	.	.	.
OCC1OC(n2cnc3ncccc32)C(O)C1O (stereo not drawn)	.	.	?	.	21µM
COc1ccccc1C(=O)NCCCNC(=O)c1cccnc1	.	.	?	.	.
CCN(CC)c1ccc(/C=N/n2nnnc2N)c(O)c1	.	?	.	16µM	.
CN1CCN(S(=O)(=O)c2cccc(C(=O)NCc3ccccc3Cl)c2)CC1	.	?	.	.	.
CCOC(=S)SCC(=O)N1CCc2cc(OC)ccc2C1C1C(=O)CCCC1=O (stereo not drawn)	.	?	23.1µM	?	?
CC(C)(C)N(NC(=O)c1ccccc1)C(=O)c1ccc(C(=O)N(NC(=O)c2ccccc2)C(C)(C)C)cc1	.	.	.	.	.
COc1ccc(OC)c(NC(=O)c2[nH]c(C)c(C(C)=O)c2C)c1	.	16µM	.	.	.
Cc1c(Cl)cccc1NC(=O)c1ncn(-c2ccccc2)n1	/	?	/	.	/
CCCc1ccc(OC(=O)c2ccc(O)cc2Cl)cc1	-84	.	?	.	?

Screening data as filed in PubChem BioAssay.
